CRFR2-BP ag: agonists of CRF-BP/CRF-R2 complex, primary screen, cell-based, HEK293, calcium dye fluorescence, uHTS; CRF-binding protein / CRF receptor 2 complex (human); calcium dye fluorescence (FLIPR); percent of saturating CRF peptide response; activation, % at 13.2 µM; 0.46% of 350,000 active; AID 588473, 2011;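 active = activation of at least 50%, plus an integration ratio under a set limit after plate pattern correction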;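 note: plate controls were neutral control wells without compound for no effect and CRF at EC100 for full effect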
H9c2 protect: cardioprotection against H2O2-induced cell death, primary screen, uHTS, H9c2 cells, ATPLite luminescence. 0.63% of 360,000 active. protection from H2O2 cell death, % at 20 µM. H9c2 cardiomyocytes, H2O2 injury protection, 2 h. AID 588492, 2011;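 active = compounds giving at least 50% protection of heart cells from peroxide-induced death in the single-dose screen, raw or plate-pattern-corrected value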;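 note: 0% = DMSO wells with peroxide and 100% = DMSO wells without peroxide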
SKN-1 inh: suppressors of acrylamide-induced Pgst-4::GFP reporter in worms, primary screen, SKN-1 inhibitor project, whole organism, uHTS, GFP/RFP fluorescence ratio, strain VP596 | C. elegans VP596 Pgst-4::GFP/RFP ratio, 24 h | inhibition, % at 21.8 µM | 0.49% of 360,000 active | AID 624304, 2012;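 active = interference check ratio from 0.5 to 1.5 plus GFP to RFP signal ratio inhibition reaching or exceeding a fixed threshold, cut at about 30% in these data, passing the limit was not always enough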
H9c2 TAG inh: inhibitors of triacylglycerol accumulation, primary screen, cell-based, uHTS, fluorescence, H9c2. H9c2 cells, Nile Red lipid (TAG) fluorescence; cells loaded with 200 µM oleic acid. inhibition, % at 12.5 µM. 0.66% of 230,000 active. AID 651582, 2012;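 active = pattern-corrected inhibition of lipid staining of at least 50% with the nuclear-stain viability signal not falling by more than 50%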;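 note: 0% = DMSO wells and 100% = triacsin C control wells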
hiPSC survival: enhancers of single-cell hiPSC survival, primary screen, ATPlite luminescence; 100% = ROCK inhibitor wells, 0% = DMSO; survival enhancement, % at 20 µM; 0.044% of 360,000 active; AID 602274, 2012; in the data active = survival enhancement above about 18%;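 note: cells exposed to compounds for 16 hours before the ATP read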
CRFR2-BP antag: antagonists of CRF-BP/CRF-R2 complex, primary screen, cell-based, HEK293, calcium dye fluorescence, uHTS | CRF-induced calcium fluorescence | inhibition, % at 11.8 µM | 0.59% of 350,000 active | AID 588475, 2011;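 active = inhibition of the ligand-induced calcium signal above about 50% at the single tested concentration, limit read from the data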
* hit, by the source's call; . = no result shown. The list is not random: actives were taken first. Their share in the collection is about 2.5%.

SMILES | CRFR2-BP ag | H9c2 protect | SKN-1 inh | H9c2 TAG inh | hiPSC survival | CRFR2-BP antag
Cc1cccc(C)c1NC(=O)C1(C)CSCC(=O)N1CCc1ccccc1F (stereo unspecified) | . | . | 11.5 | . | . | .
Cc1ccc(-c2csc(N/N=C/c3ccco3)n2)cc1 | -1.1 | -5.6 | 60.3* | . | 6.0 | 0.9
CCN(CC(=O)NCc1cccs1)C(=O)CCC(=O)c1ccc(F)cc1 | -0.7 | 0.4 | 14.8 | 1.7 | -0.5 | 9.2
CCC(C)NC(=O)c1ccc2nc(-c3ccc(OC)c(OC)c3)c(-c3ccc(OC)c(OC)c3)nc2c1 (stereo unspecified) | -1.7 | 70.8* | -5.8 | . | 0.5 | 8.9
C=CCNc1nc(Cl)nc(Nc2ccccc2)n1 | -1.6 | -7.6 | 0.6 | . | 0.1 | 2.5
CCC(=O)Nc1cccc(NC(=S)NC(=O)Cc2ccccc2)c1 | -0.7 | 7.9 | -1.5 | -11.2 | 0.5 | -9.4
O=C(CSCc1cc(=O)n2ccsc2n1)Nc1ccc(F)cc1 | 0.1 | 13.2 | 10.5 | . | -0.3 | 4.7
CCCC(=O)N1CCc2cc(-c3nc(N)sc3C)ccc21 | -2.3 | 0.6 | 12.4 | -6.0 | 1.0 | 50.8*
O=C(NCCCN1CCOCC1)NC1CCCCC1 | 0.5 | 6.6 | 19.4 | -13.9 | 12.7 | -19.6
Cc1[nH]c2ccccc2c1C(=O)/C=C/c1ccccc1 | -2.8 | 9.6 | 53.0* | -20.4 | -0.9 | -8.5
CCC(C)C(=O)Nc1nnc(SCC(=O)NC(C)(C)C)s1 (stereo unspecified) | -0.1 | 4.1 | 21.4 | 3.7 | 2.0 | 66.7*
Cc1nc(N2CCN(c3ccccn3)CC2)c2c(C)c(C(=O)Nc3ccc(F)cc3F)sc2n1 | 1.1 | 6.6 | 5.2 | -44.8 | 0.1 | 18.1
COc1ccc(Cl)cc1NC(=O)c1ccoc1C | -1.6 | 8.9 | -10.0 | -27.0 | 5.3 | 80.3*
CC(C)CC(=O)Nc1ccc(Nc2ccccc2)cc1 | 0.1 | -6.7 | 35.0* | -7.9 | 4.0 | 10.7
COc1ccc(-c2cc(NC=O)c3ncc(-c4ccc(C(C)=O)cc4)n3c2)cn1 | . | 63.5* | 3.0 | 40.9 | -2.7 | .
CC(C)C(=O)N1CCC1(C)C(=O)NCc1ccc(C(C)(C)C)cc1 (stereo unspecified) | . | 4.8 | 19.6 | 8.8 | -2.4 | .
CC(=O)Nc1cc(-c2ccc(N3CCN(C)CC3)cc2)cn2c(-c3cccc(C(C)=O)c3)cnc12 | . | 4.4 | 6.2 | 5.9 | -4.5 | .
CCc1nnc(NC(=O)c2oc3ccc(Br)cc3c2C)s1 | 2.9 | -5.2 | -14.5 | 19.5 | -1.8 | -21.2
CC1CC(NC(=O)/C=C/C(=O)O)CC(C)(C)C1 (stereo unspecified) | -0.1 | 1.4 | -3.1 | 8.6 | -0.8 | -1.3
CCOc1ccc(NC(=O)CN(C)C(=O)c2c(C)nn(-c3ccccc3)c2Cl)cc1OCC | -1.9 | 3.0 | 0.4 | 10.5 | -0.3 | -6.3
CN[C@@H](CO)C(=O)NC[C@H]1O[C@@H](n2cnc3c(=O)[nH]c(N)nc32)[C@H](O)[C@@H]1O | . | 3.5 | 18.1 | . | -1.4 | .
CCOC(=O)c1coc(C(=O)OCC)c1C(=O)OCC | -2.9 | 0.4 | 9.1 | -6.1 | -1.9 | -8.0
CC1C/C(=C/c2cccn2C)C(=O)/C(=C/c2cccn2C)C1 (stereo unspecified) | 127.5* | 2.2 | 18.3 | -165.3 | 2.2 | -184.1
O=C(O)C1CCCC2CN3CCc4c([nH]c5ccccc45)C3C(O)C21 (stereo unspecified) | 8.1 | 12.1 | 37.2* | . | 0.2 | 9.0
COC(=O)c1cc2sc(Cl)cc2n1CC(=O)Nc1ccc(OC)c(OC)c1OC | 54.5* | 2.8 | -6.4 | . | 1.6 | -51.3
SMILES | CRFR2-BP ag | H9c2 protect | SKN-1 inh | H9c2 TAG inh | hiPSC survival | CRFR2-BP antag
Cc1nn(CCc2nn[nH]n2)c2nc(-c3ccc(C4CCCCC4)cc3)cc(C(F)(F)F)c12 | 23.9 | -15.7 | 9.4 | -13.8 | -0.3 | 87.2*
Cc1nc(-c2cccs2)sc1C(=O)O | 1.4 | 4.6 | -0.2 | -6.7 | 0.0 | 5.5
Cc1c(C(=O)NCCC#N)sc(=O)n1Cc1ccc(C(=O)N(C)C)cc1 | . | -0.6 | -1.4 | -4.1 | -0.7 | .
CCC(C)NCCOCCOc1ccc(Cl)c(C)c1C (stereo unspecified) | -0.1 | 15.4 | 0.7 | 12.6 | -2.1 | -56.2
CC(C)Oc1cccc(-c2nnc(SCC(=O)Nc3ccc4c(c3)OCCO4)n2N)c1 | -0.7 | -0.4 | -7.4 | 0.6 | 1.7 | -7.5
Brc1ccc2nc(-c3ccccc3)c(Cc3ccsc3)n2c1 | . | 2.9 | 37.6* | . | 0.7 | .
Cc1cc(C)nc(SCCC(=O)Nc2ccccc2C)n1 | 0.0 | -3.9 | 5.6 | . | -0.3 | 74.6*
Nc1ccc(C(=O)Nc2ccccc2C(=O)O)cc1 | -2.0 | -3.5 | -4.8 | 0.9 | -1.6 | 17.7
CCCCCN(C(=O)CCC(=O)OCCOc1cccc(C)c1)c1c(N)n(CCCC)c(=O)[nH]c1=O | -0.7 | -1.8 | 10.0 | -24.8 | 0.4 | -12.3
CC1(c2ccc3c(c2)OCCO3)NC(=O)N(CC(=O)Nc2ccccc2SCC#N)C1=O (stereo unspecified) | 8.8 | 7.8 | -6.3 | 17.2 | 1.0 | -12.0
CC(=O)Nc1sc2c(c1-c1nc3ccccc3s1)CCN(C(C)C)C2 | 80.3* | -6.2 | 8.8 | 92.1* | -2.9 | -64.3
NS(=O)(=O)c1cccc(NC(=O)COC(=O)Cc2n[nH]c(=O)c3ccccc23)c1 | 1.2 | 52.1* | -8.2 | -31.3 | 0.4 | -14.4
CCN(CC)S(=O)(=O)c1ccc(S(=O)(=O)N(CC(=O)Nc2ccccc2)CC2CCCO2)cc1 (stereo unspecified) | 14.3 | 6.2 | -4.6 | . | -2.8 | -11.3
Fc1cccc(-c2csc(-c3ccno3)n2)c1 | -4.4 | 3.9 | 51.9* | -11.0 | -0.2 | -2.9
CCOC(=O)[C@@H]1[C@H]2COc3cc(OC)ccc3[C@H]2N2C(=O)N(c3ccc(C(F)(F)F)cc3)C(=O)[C@@]12C | 0.7 | -2.3 | -12.8 | -5.4 | -2.1 | -8.4
COc1cccc(CNC(=O)[C@@H]2CCCN2C(=O)OC(C)(C)C)c1 | . | . | 12.8 | . | 0.8 | .
CC1Cc2ccccc2N1C(=O)CSc1nc2c(c(=O)n(C)c(=O)n2C)n1Cc1ccccc1 (stereo unspecified) | 0.6 | 71.5* | 6.8 | . | -2.2 | 6.5
CC1(C)CCCN(C(=O)c2ccc3c(c2NCCO)C(=O)c2ccccc2C3=O)C1 | -1.0 | -4.4 | 34.9 | . | -1.4 | 9.7
Cc1cc(C)cc(NC(=O)CCC(=O)Nc2nnc(C(C)C)s2)c1 | -1.1 | 1.7 | 2.9 | . | 0.3 | -1.5
C[n+]1c2cc(N)ccc2cc2ccc(N)cc21 | 224.6* | -38.2 | -43.3 | -333.6 | -5.2 | -208.7
Cc1cc(C(=O)N2CCN(c3ccc([N+](=O)[O-])cc3)CC2)co1 | -0.3 | -12.3 | -1.2 | -8.8 | 0.3 | 59.1*
Cc1ccc(S(=O)(=O)N[C@H](C(=O)Oc2ccc3c(C(F)(F)F)cc(=O)oc3c2)c2ccccc2)cc1 | 69.1* | 4.9 | -8.3 | -15.0 | -2.6 | -20.1

High-throughput results (PubChem)
